Screening results from PubChem.
CCT chaperon mod: High-Throughput Screening for Modulators of Cytosolic Chaperonin Activity; purified chaperonin ATPase assay, HTRF ADP detection, 30 min; activity change, % (no concentration beside the values), hits read low; hit rate 0.3% among 360,000; AID 651819, 2012; in the data active means activity change below about -30%
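TRiC (40 or 20 nM final, by batch activity) in 30 mM Tris pH 7.4, 100 mM KCl, 5 mM MgCl2, 1 mM DTT was treated with compound at 76 uM single dose, then 10 uM ATP, 30 min at 37 °C. ADP was read by HTRF Transcreener.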
aSyn yeast inh: qHTS of alpha-syn Inhibitors | Yeast expressing alpha-synuclein, growth rescue, BacTiter-Glo, 24 h | Potency, µM (series often up to 46.1 µM), usual class: activators | hit rate 0.14% among 370,000 | AID 652106, 2013; further: nearly all actives have a fitted effect of over 65% in size
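Readout is rescue of growth in alpha-synuclein-expressing yeast, so inhibitors of toxicity appear as activators. Growth after 24 hr at 30 deg C in galactose medium is quantified by luminescence.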
TDP-43 yeast inh: qHTS of TDP-43 Inhibitors. TDP-43 expressing yeast growth rescue, BacTiter-Glo, 24 h. Potency, µM (titrated, usually from 46.1 µM), actives largely listed as activators. hit rate 1.8% among 410,000. AID 652104, 2013; further: nearly all actives have a fitted effect of over 50% in size
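In this qHTS, compounds that restore growth of yeast expressing TDP-43 appear as activators. Cells (OD600=0.02, galactose medium, raffinose-pregrown) are incubated with compound 24 hr at 30 deg C and growth is quantified by BacTiter-Glo.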
Mito fusion act: qHTS Assay for Small Molecule Inhibitors of Mitochondrial Division or Activators of Mitochondrial Fusion; S. cerevisiae fusion-defective mutant growth rescue, CellTiterGlo 48 h; Potency, µM (doses to about 46.1 µM), hits mostly activators; hit rate 0.23% among 320,000; AID 485298, 2010; further: nearly all actives have a fitted effect of over 45% in size
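Temperature-sensitive fusion-defective S. cerevisiae (e.g. fzo1-1, mgm1-5) were grown with compound in YPEG medium (3% ethanol, 3% glycerol) for 48 hours at 37C. Growth rescue was measured as viability by CellTiterGlo luminescence after 10 minutes at ambient.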
Apoferritin bind: qHTS Assay for Identification of Novel General Anesthetics. Potency, µM (top dose mostly 77.5 µM), hits mostly inhibitors. apoferritin/1-aminoanthracene competitive binding, fluorescence. hit rate 0.074% among 350,000; further: nearly all actives have a fitted effect of over 20% in size
Target sequence (P02791 2-175 limits assumed): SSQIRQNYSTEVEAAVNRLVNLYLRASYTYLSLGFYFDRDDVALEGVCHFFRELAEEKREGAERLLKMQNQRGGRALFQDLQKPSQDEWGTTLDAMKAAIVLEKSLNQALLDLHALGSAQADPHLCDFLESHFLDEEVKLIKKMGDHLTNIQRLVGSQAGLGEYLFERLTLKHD
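Read-out: endpoint 1-AMA fluorescence, excitation 380 nm and emission 535 nm, after compounds sit 10 min at room temperature with 10 uM horse-spleen apoferritin in 50% saturated 1-AMA/PBS. Values come from four-parameter Hill fits.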
pAkt inh: HTS Assay for Inhibitors of Akt Phophorylation: Primary Screen. activity change, % for hits at 50 µM. Neuro2A IGF-stimulated pAkt S473 HTRF, 20 min; hits give low values. AID 651550, 2012. hit rate 0.32% among 360,000; in the data active means activity change below about -80%; inconclusive means mostly about -51% to -80%
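Single-point screen (50 µM final compound) in Neuro2A cells stimulated 20 min with 6 nM IGF at 37 deg C. After lysis, Ser473-phosphorylated Akt read by HTRF (ex 330 nm, em 615/665 nm) as the 665/615 ratio.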
Numbers stand for hits; . = inactive; ? = inconclusive; / = no result given; ! = not confirmed by another sample; [ ] = dose if it differs, or a comment. Only some compounds are listed: those with a hit (about 2.5% of all), similar ones and a draw of the others. Unless noted, the call rests on the fitted dose curve; in most records, active means well fitted curve in the direction sought with a large enough effect; inconclusive means small, poorly fitted or top-dose-only effect, or another doubt; inactive means no such curve, though single readings can be large; an effect the other way counts as inactive or inconclusive.

SMILES	CCT chaperon mod	aSyn yeast inh	TDP-43 yeast inh	Mito fusion act	Apoferritin bind	pAkt inh
COc1ccc(/C=N/Nc2ccc(C(=O)O)cc2)cc1OC	.	.	.	.	.	.
CCn1c(=O)cc(SCC(=O)NCCc2ccc(OC)cc2OC)c2ccccc21	/	/	.	/	.	/
CCOc1ccccc1NC(=O)Cc1coc2ccc(C)cc12	.	13µM	/	.	.	.
CCOc1ccc(OCCN2C(=O)NC3(CCCc4ccccc43)C2=O)cc1 (stereo not drawn)	.	.	35µM	.	.	.
O=C(Nc1nnc(-c2ccccc2)o1)c1ccc(Cl)cc1	.	?	?	.	.	.
CCc1ccccc1Nc1nn2c(=O)c3ccc(C(=O)NC(C)c4ccccc4)cc3nc2s1 (stereo not drawn)	/	.	.	/	.	/
COc1cccc(-c2nnc(SCc3cccnc3)o2)c1	.	.	13µM	.	.	.
CC(C)=CCC/C(C)=C/CO/N=C1/C[C@@H](O)[C@@H](O)[C@@H]2[C@@H]3C(=O)N(Cc4ccccc4)C(=O)[C@H]3CC[C@@H]12	/	/	/	/	.[15.3 µM]	/
CCOC(=O)C1=CN(C(=O)OC(C)(C)C)C(CN2C(=O)COCC2=O)C1 (stereo not drawn)	/	/	/	/	.	/
COc1cccc(/C=C/c2nc3ccccc3nc2/C=C/c2cccc(OC)c2OC)c1OC	/	.	/	/	/	/
O=S(=O)(NCc1ccc2c(c1)OCO2)c1ccc(Cl)s1	.	.	11µM	.	?	.
N[C@@]12CCc3nonc3[C@]1(O)CC(c1ccccc1)=[N+]2[O-]	-63	.	.	.	.	.
COc1c(C)cccc1C(=O)Nc1cccc2ccc(C)nc12	/	/	22µM	/	.	/
O=C1N=C(N2CCOCC2)S/C1=C\c1ccccc1OS(=O)(=O)c1ccccc1	.	.	.	.	.	.
Cc1ccccc1CSCCNS(C)(=O)=O	.	.	.	.	?	.
CCOC(=O)n1c(=O)oc2ccc(Cl)cc21	.	.	10µM	.	.	.
O=[N+]([O-])c1cccnc1Sc1ccc(Br)cc1	.	.	13µM	/	/	.
Cc1nn2c3c(cnc2c1-c1ccc(Cl)cc1)C(=O)CC(c1ccc(C(C)C)cc1)C3 (stereo not drawn)	/	/	.	/	.	/
CCOC(=O)c1ccc(NC(=O)c2ccccc2N(C)S(=O)(=O)c2ccccc2)cc1	.	.	35µM	.	.	.
CC(CCC(C)[n+]1cccc(C#N)c1)[n+]1cccc(C#N)c1 (stereo not drawn)	/	.	/	/	/	/
COCCn1c(SCc2ccc(F)cc2)nc2ccccc2c1=O	.	.	18µM	.	.	.
COc1ccccc1NC(=O)Cn1nc(-c2ccc3c(c2)OCCO3)ccc1=O	.	.	.	.	11.2µM	.
CCOC(=O)c1nnc(-c2ccccc2)nc1NCc1ccc(Cl)cc1	.	.	13µM	.	.	.
COc1cccc(NC(=O)Cn2c(=O)n(Cc3ccc(C(=O)NCc4ccc5c(c4)OCO5)cc3)c(=O)c3ccccc32)c1	/	/	.	/	.	/
Cc1nn2c(=O)cc(COC(=O)c3ccc(NC(=O)CCc4ccccc4)cc3)nc2s1	/	/	.	/	.	/
SMILES	CCT chaperon mod	aSyn yeast inh	TDP-43 yeast inh	Mito fusion act	Apoferritin bind	pAkt inh
O=[N+]([O-])c1cccc(-c2nc(-c3cccs3)c(-c3cccs3)[nH]2)c1	.	.	.	.	?	.
Cc1ccc(C)c(N2CCN(C(=O)c3cc4c(=O)n(Cc5ccccc5)ccc4nc3C)CC2)c1	/	/	.	/	.	/
COc1ccc([C@@H]2CC(=O)c3c(O)cc(O[C@@H]4O[C@H](CO[C@@H]5O[C@@H](C)[C@H](O)[C@@H](O)[C@H]5O)[C@@H](O)[C@H](O)[C@H]4O)cc3O2)cc1	/	/	/	/	.	/
COc1ccc(Nc2c3c(nc4nncn24)CCC3)cc1Cl	/	/	.	/	.	/
Cc1noc(C)c1CSc1nnc(-c2c[nH]c3ccccc23)n1-c1ccc(Cl)cc1	.	.	.	.	.	-114.8%
Cc1ccc(-c2csc3nc[nH]c(=S)c23)cc1	.	.	18µM	.	.	.
Cn1c(CN2CCCC2)nc2cc(NC(=O)COc3ccccc3)ccc21	.	.	.	.	.	-106%
COc1ccc(C(=S)N2CCOCC2)cc1OC(=O)c1ccc([N+](=O)[O-])cc1[N+](=O)[O-]	.	.	22µM	.	.	.
CN(C)c1nc(SCCOC(=O)Nc2ccccc2)nc(N(C)C)n1	.	.	3.2µM	.	.	.
COc1ccc(C2Nc3ccccc3C(=O)N2Cc2ccccc2)cc1COc1ccccc1F (stereo not drawn)	/	.	/	/	/	/
Cc1ccnc(SCc2cn3c(C)cc(C)nc3n2)n1	.	.	.	.	.	.
CCCNc1nc(Nc2ccc(C)cc2)nc(N2CCCC2)n1	.	.	11µM	.	.	.
O=C(c1ccc(COc2c(F)c(F)cc(F)c2F)o1)N1CCN(c2ccccc2)CC1	.	.	22µM	.	.	.
CCOC(=O)c1ccc(NC(=O)c2nc[nH]c2C(=O)NCCCCCNC(=O)OC(C)(C)C)cc1	.	.	.	.	.	.
CCOC(=O)c1ccc(CNc2ncnc3nc[nH]c23)cc1	/	25µM	/	/	/	/
CC1(C(=O)Nc2ccc(F)cc2F)CCN1C(=O)Cc1ccccc1Cl (stereo not drawn)	.	.	.	/	/	/
CCOC(=O)c1cc(C(C)(C)C)oc1CNC(=O)c1c(C)oc2c1CCCC2	-54	.	.	.	.	.
Cc1ccc(C)c(C(=O)C[n+]2cccc(Br)c2)c1	/	.	/	/	/	/
COc1ccc(C(O)P(=O)(O)CCc2ccccc2)cc1 (stereo not drawn)	.	.	.	.	.	-109.2%
O=c1cc(-c2cccc(F)c2)[nH]c2cc(F)ccc12	/	/	/	/	.	/
CN1c2ccccc2Oc2nnc(Cl)cc21	.	16µM	11µM	.	.	.
NCc1cn(Cc2ccccc2)nc1-c1ccccc1	/	.	/	/	/	/
O=C1CC(c2cccc(O)c2)Oc2ccccc21 (stereo not drawn)	.	.	?	.	/	.
Nn1cnc2scc(-c3ccc(Cl)cc3)c2c1=O	.	.	?	.	.	.
CC(C)(C)c1cc(NCc2ccccn2)n2ncc(-c3ccc(Cl)cc3)c2n1	.	.	22µM	.	.	.
COc1ccc(OC)c(C2=NS(=O)(=O)N(C)C(C(=O)Nc3ccc(F)cc3F)=C2)c1	.	.	35.5µM!	.	.	.
COc1ccc(CC(=O)Nc2cc(-c3nc4cccnc4s3)ccc2C)cc1	/	/	.	/	.	/
C=CCNC(=S)N/N=C/c1cn(C)c2ccccc12	.	.	20µM	.	.	.
